From PubChem BioAssay
HepG2 tox-1 = qHTS for Inhibitors of TGF-b: Cytotox Counterscreen; HepG2 CAGA-GFP viability, ATP luminescence, 18 h; 410,000 compounds, 0.76% hits; Potency, µM (top dose mostly 46.1 µM), for the others: at the top dose activity change, negative = cytotoxicity, most hits filed as cytotoxic; AID 588856, 2011; also: potency is read from the fitted curve at half-maximal effect
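CellTiter-Glo luminescence gave cytotoxicity after 18 hours at 37 degrees C. The cells were HepG2 CAGA-GFP in 1% FBS DMEM, stimulated with 500 pg/mL TGF-beta after compound addition. %Activity was normalised to no-cell wells (complete cell-killing) and DMSO (no toxicity), and curves were fitted and classified.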
IL-1B inflam inh = qHTS for Inhibitors of Inflammasome Signaling: IL-1-beta AlphaLISA Primary Screen. THP-1 LPS/ATP IL-1B secretion, AlphaLISA, 16 h; active compounds read low. AID 743279, 2014. activity change, % at 57.5 µM. 360,000 compounds, 4.7% hits; in the data active = activity change below about -50%; inconclusive = mostly about -30% to -49%; also: % is scaled to controls: 0 for no effect and ±100 for the full control effect
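THP-1 cells pretreated 1 hr with compounds (up to 57.5 uM final), then stimulated with LPS (250 ng/mL final) plus ATP (1.25 mM final); secreted IL-1B measured by AlphaLISA after 16 hr, decreased signal indicating inhibition.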
Giardia killer = Small Molecules that selectively kill Giardia lamblia: qHTS | Giardia lamblia trophozoite viability | activity change, % at 7.66 µM, hits read low | 340,000 compounds, 0.15% hits | AID 540267, 2011; in the data active = activity change below about -80%; inconclusive = between about -30% and that limit;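 also: parasites exposed to compound for two days anaerobically before the ATP read; % is scaled to controls: 0 for no effect and ±100 for the full control effect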
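Each well holds 100 Giardia trophozoites and compound. After two days (48 hrs) at 37 deg C in anaerobic conditions, ATP is quantified by luminescence.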
HT1080-NT tox = qHTS for induction of synthetic lethality in tumor cells producing 2HG: qHTS for the HT-1080-NT fibrosarcoma cell line; HT-1080-NT fibrosarcoma viability, CellTiter-Glo ATP luminescence, 48 h; AID 686970, 2013; 360,000 compounds, 1.6% hits; Potency, µM (series often up to 46.1 µM), inactives show at the highest dose activity, negative = less viability, most hits filed as cytotoxic;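 also: NT is the 2HG producing partner of a matched IDH1 knockdown line; potency is read from the fitted curve at half-maximal effect; 0% = DMSO-treated cells and -100% = media-only wells without cells; nearly all actives have a fitted effect of over 55% in size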
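Fibrosarcoma NT cells, 750 per well in 5% FBS RPMI, were exposed to compound for 48 hours. Viability: CellTiter-Glo luminescence.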
HT1080 IDH1KD tx = qHTS for induction of synthetic lethality in tumor cells producing 2HG: qHTS for the HT-1080-IDH1KD cell line; HT-1080 IDH1 knockdown viability, ATP luminescence, 48 h; Potency, µM (doses to about 46.1 µM), inactives show top-dose activity, negative = toxicity, usual class: cytotoxic; 360,000 compounds, 2% hits; AID 686971, 2013;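 also: potency is read from the fitted curve at half-maximal effect; 0% = DMSO wells and -100% = cell-free medium wells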
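Using the IDH1-knockdown HT-1080 line run in the same batch and compound series as the NT line, viability after 48 h at 37 °C was determined by CellTiter-Glo luminescence and expressed as % activity.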
TGFb SMAD3 inh = qHTS for Inhibitors of TGF-b. Potency, µM (highest dose often 46.1 µM), inactives show top-dose activity, negative = inhibition, hits mostly inhibitors. HepG2 CAGA-GFP TGF-b/SMAD3 reporter, GFP fluorescence, 18 h; TGF-beta stimulated, 500 pg/mL final. 410,000 compounds, 1.2% hits. AID 588855, 2011; also: potency is read from the fitted curve at half-maximal effect; % is scaled to controls: 0 for no effect and ±100 for the full control effect; nearly all actives have a fitted effect of over 65% in size
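Cell-based qHTS in HEPG2 carrying a CAGA-GFP Smad reporter; compounds added before 500 pg/mL final TGF-beta, 18 h incubation at 37 degrees C, GFP fluorescence quantified per cell by imaging cytometry.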
TGFb CAGA inh = qHTS for Inhibitors of TGF-b: Confirmation of Cherry Picks; shares compounds with TGFb SMAD3 inh; HepG2 CAGA-GFP TGF-b reporter, GFP fluorescence, 18 h; cells stimulated with TGF-beta, 500 pg/mL; Potency, µM (series often up to 46.1 µM), inactives show top-dose activity, negative = inhibition, actives largely listed as inhibitors; 1,600 compounds, 63% hits; AID 720534, 2013; also: potency is read from the fitted curve at half-maximal effect; % is scaled to controls: 0 for no effect and ±100 for the full control effect; nearly all actives have a fitted effect of over 65% in size
HepG2 tox-2 = qHTS for Inhibitors of TGF-b: Cytotox Counterscreen for Cherry Picks; shares compounds with TGFb SMAD3 inh; HepG2 CAGA-GFP viability, ATP luminescence, 18 h; cells stimulated with TGF-beta, 500 pg/mL; Potency, µM (top dose mostly 46.1 µM), for the others: at the top dose activity, negative = cytotoxicity, most hits filed as inhibitors; 1,600 compounds, 27% hits; AID 720535, 2013; also: potency is read from the fitted curve at half-maximal effect; % is scaled to controls: 0 for no effect and ±100 for the full control effect; nearly all actives have a fitted effect of over 70% in size
TGFb CCL64 inh = qHTS for Inhibitors of TGF-b: CCL64 Cells Orthogonal Assay for Cherry Picks; Potency, µM (titrated, usually from 46.1 µM), for the others: at the top dose activity, negative = inhibition, actives largely listed as inhibitors; AID 720536, 2013; CCL64 CAGA-GFP reporter, TGF-b stimulated, GFP fluorescence, 18 h; 1,600 compounds, 41% hits; shares compounds with TGFb SMAD3 inh; also: potency is read from the fitted curve at half-maximal effect; nearly all actives have a fitted effect of over 65% in size
COP TGFb inh = qHTS for Inhibitors of TGF-b: Hit Validation in HepG2 Cells using COP promoter; AID 720537, 2013; 1,600 compounds, 3% hits; shares compounds with TGFb SMAD3 inh; HepG2 COP-GFP TGF-b reporter, GFP fluorescence, 18 h; cells stimulated by added recombinant TGF-beta; Potency, µM (doses to about 46.1 µM), for inactives: at the highest dose activity, negative = inhibition, most hits filed as inhibitors; also: potency is read from the fitted curve at half-maximal effect; nearly all actives have a fitted effect of over 70% in size
Numbers without * were called inactive; i = inactive; ? = inconclusive; . = no result shown; ! = not active in a repeat. In the library only some 6.5% were active in any assay of this set; here they are far more common. Unless noted, calls follow the shape of the dose curve; as a rule, active = well fitted curve in the direction sought with a large enough effect; inconclusive = small, poorly fitted or top-dose-only effect, or another doubt; inactive = no such curve, though single readings can be large; an effect the other way counts as inactive or inconclusive.

SMILES	HepG2 tox-1	IL-1B inflam inh	Giardia killer	HT1080-NT tox	HT1080 IDH1KD tx	TGFb SMAD3 inh	TGFb CAGA inh	HepG2 tox-2	TGFb CCL64 inh	COP TGFb inh
Nc1c2ccccc2nc2ccccc12	12%	-97*!	-4	23µM*	13µM*	7.9µM*	9.2µM*	12µM*	13µM*	5%
O=C1C(F)=CC(COC(c2ccccc2)(c2ccccc2)c2ccccc2)OC1n1cc(F)c(=O)[nH]c1=O (stereo unspecified)	-60%	-101*	1	?	21µM*	5µM*	2.9µM*	8.2µM*	2.3µM*	?
CNC(=S)N/N=C/c1ccc(-c2cc([N+](=O)[O-])ccc2Cl)o1	-8%	-14	-19	-14%	-19%	-15%	.	.	.	.
c1ccc(SCc2nc3ccccc3[nH]2)nc1	1%	0	-16	-2%	-1%	-2%	.	.	.	.
Cc1ccc(NC(=S)NCCc2c[nH]c3ccccc23)c(C)c1	-46%	-26	-1	0%	6%	10µM*	-21%	-23%	?	20%
CCN(CC(O)Cn1c2ccccc2c2ccccc21)S(=O)(=O)c1ccc(C)cc1 (stereo unspecified)	-73%	?	11	-4%	-27%	10µM*	21µM*	?	?	59%
COc1ccc(Nc2cc(C)nc3ncnn23)cc1	11%	-11	21	24%	13%	-1%	.	.	.	.
CC(=O)c1nnn(-c2ccc(F)cc2F)c1C	7%	-5	-17	6%	0%	-1%	.	.	.	.
CCOc1ccc(N(CC(=O)Nc2ccc(C)c(F)c2)C2=NC3CS(=O)(=O)CC3S2)cc1 (stereo unspecified)	-9%	-16	-25	24%	?	-2%	.	.	.	.
Cc1ccccc1Cn1nnc2sc3c(c2c1=O)CCCC3	-39%	.	.	.	.	?	.	.	.	.
C/C(=N\NC(=O)C1COc2ccccc2O1)c1ccccn1 (stereo unspecified)	-17%	0	-30	?	?	?	21µM*	-27%	?	5%
CC1CCC(C(C)C)C(OCC(O)CNC(C)(C)C)C1 (stereo unspecified)	-15%	-27	5	-19%	-2%	0%	.	.	.	.
O=C(NCc1cccnc1)c1ccc(S(=O)(=O)N2CCCCC2)cc1	-18%	8	-7	6%	-1%	-7%	.	.	.	.
O=C(NC[C@@H]1CC[C@@H](Cc2ccc(-c3ccccc3)cc2)O1)Nc1ccc(Br)cc1	-22%	-24	2	?	-2%	11µM*	21µM*	-16%	-7%	-20%
COc1ccc(OC)c(C2SCCN2S(=O)(=O)c2cccc(C(F)(F)F)c2)c1 (stereo unspecified)	-20%	?	1	-6%	-7%	?	?	-21%	-15%	-4%
Cc1ccc(C)c(OCCC(=O)Nc2cccc(S(=O)(=O)N3CCCCC3)c2)c1	-5%	?	-8	0%	9%	13µM*	23µM*	-24%	?	6%
Cc1ccc(C)c(NS(=O)(=O)c2cc(C(=O)NCCC3=CCCCC3)ccc2C)c1	-15%	-19	-3	?	?	20µM*	?	?	?	37%
NC(=O)c1nn(Cc2ccccc2)c(=O)c2ccccc12	-5%	23	-17	-5%	-11%	-5%	.	.	.	.
Cc1ccccc1OCC(=O)OCC(=O)NC12CC3CC(CC(C3)C1)C2	-34%	3	.	-1%	7%	-13%	.	.	.	.
CCCCn1nnnc1C(c1cccc2ccccc12)N1CCN(C/C=C/c2ccccc2)CC1 (stereo unspecified)	-6%	-59*	.	?	?	11µM*	?	?	?	56%
COc1cccc(C2C(C(=O)c3cccs3)=C(O)C(=O)N2CCN2CCOCC2)c1OC (stereo unspecified)	-1%	29	-18	25%	9%	5%	.	.	.	.
COc1ccc(COc2cc(-c3cccc(OC)c3)nc3ccc(NC(=O)c4ccc(Cl)cc4)cc23)cc1	0%	104	3	?	?	-3%	.	.	.	.
O=C(Oc1c(Cl)cc(Cl)c2cccnc12)c1ccco1	-2%	?	0	?	?	6.3µM*	18µM*	?	?	24%
Nc1nc2nc(-c3ccc(OCc4ccccc4)cc3)cc(C(F)(F)F)n2n1	-8%	-7	24	14%	1%	8%	.	.	.	.
O=C(Oc1c(CN2CCOCC2)cc(Cl)c2cccnc12)c1cccs1	-62%	-58*	-6	2.9µM*	3.7µM*	7.1µM*	?	?	16µM*	14%
CCCS(=O)(=O)c1nc(S(=O)(=O)c2ccc(C)cc2)c(NC)s1	0%	.	.	.	.	-12%	.	.	.	.
